Screens from PubChem BioAssay.
This is a sample that favours compounds with a hit; in the whole collection about 19% have one here.
TDP1 cell CPT = growth inhibition of DT40 Tdp1-/-;hTDP1 cells with camptothecin (screen for TDP1 inhibitors) | chicken DT40 Tdp1-/-;hTDP1 cells + 20 nM CPT, ATP luminescence, 48 h | Potency, µM (doses to about 46.2 µM), for the others: top-dose activity change, negative = growth inhibition, most hits filed as inhibitors | actives 12% (n = 420,000); note: potency is the fitted concentration of half-maximal effect; nearly all actives have a fitted effect of over 55% in size
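Chicken DT40 Tdp1-/- cells stably complemented with human TDP1 were seeded at 400 cells/well in medium containing 20 nM camptothecin, exposed to pin-transferred compounds, and grown at 37 °C for at least 48 hr. Viability was read as ATP luminescence.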
TDP1 cell noCPT = qHTS for Inhibitors of human tyrosyl-DNA phosphodiesterase 1 (TDP1): qHTS in cells in absence of CPT | DT40 Tdp1-/- hTDP1 cells, no CPT, ATP luminescence, 48 h | Potency, µM (doses to about 46.2 µM), for the others: at the highest dose activity change, negative = growth inhibition, most hits filed as inhibitors | actives 15% (n = 420,000) | AID 686978, 2013; note: potency is the fitted concentration of half-maximal effect; nearly all actives have a fitted effect of over 55% in size
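Readout: luminescence from CellTiter-Glo after 30 min in the dark at RT. Cells: DT40 Tdp1-/- with stable hTDP1, 400/well. Exposure: compounds alone, ≥48 hr, 37 °C.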
TDP1 block = blocks human tyrosyl-DNA phosphodiesterase 1; Potency, µM (doses to about 130 µM), without a hit: at the top dose activity change, negative = inhibition, actives largely listed as inhibitors; actives 0.28% (n = 350,000); recombinant TDP1, AlphaScreen DNA substrate cleavage; AID 485290; note: potency is the fitted concentration of half-maximal effect; nearly all actives have a fitted effect of over 40% in size
Target sequence (Q9NUW8 whole entry, looked up): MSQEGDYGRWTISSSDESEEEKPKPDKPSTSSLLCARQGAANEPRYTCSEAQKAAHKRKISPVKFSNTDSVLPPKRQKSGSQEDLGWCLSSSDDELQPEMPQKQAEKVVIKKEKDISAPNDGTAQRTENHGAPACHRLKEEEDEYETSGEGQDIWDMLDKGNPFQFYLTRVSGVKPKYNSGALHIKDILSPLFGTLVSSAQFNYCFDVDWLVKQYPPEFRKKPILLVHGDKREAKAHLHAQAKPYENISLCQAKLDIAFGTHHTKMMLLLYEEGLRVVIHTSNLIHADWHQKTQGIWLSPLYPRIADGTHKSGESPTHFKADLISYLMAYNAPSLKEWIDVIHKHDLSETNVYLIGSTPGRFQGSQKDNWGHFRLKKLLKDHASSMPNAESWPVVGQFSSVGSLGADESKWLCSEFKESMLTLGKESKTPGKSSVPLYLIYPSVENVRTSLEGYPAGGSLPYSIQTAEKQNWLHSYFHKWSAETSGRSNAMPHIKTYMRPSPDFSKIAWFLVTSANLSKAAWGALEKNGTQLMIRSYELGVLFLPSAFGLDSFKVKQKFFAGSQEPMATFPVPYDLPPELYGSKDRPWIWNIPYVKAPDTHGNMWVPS
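Recombinant human Tdp1 (E. coli-expressed, 1 nM final) preincubated with compounds 15 min at room temperature, then 5'-biotin/3'-phosphotyrosine-FITC DNA substrate (15 nM final) added for 5 min. AlphaScreen beads (10 ug/ml final) added 10 min; cleavage lowers signal.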
ELG1 DNA repair = blocks ELG1-dependent DNA repair in HEK293T cells; HEK293T ELG1-luciferase reporter, luminescence, 16 h; DNA damage induced by 5-fluorouridine; Potency, µM (highest dose often 46.1 µM), for inactives: at the top dose activity change, negative = inhibition, actives largely listed as inhibitors; actives 2.3% (n = 330,000); note: potency is the fitted concentration of half-maximal effect; nearly all actives have a fitted effect of over 55% in size
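Quantitative HTS, concentration-response format. 2,000 cells/well co-treated with 5-fluorouridine and compound, 16 hr in 5% CO2 at 37 °C; ONE-Glo luminescence read after 30 min.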
Giardia kill = kills Giardia lamblia; Giardia lamblia trophozoite viability; activity change, % at 7.66 µM, hits read low; actives 0.15% (n = 340,000); AID 540267; in the data active = activity change below about -80%; inconclusive = between about -30% and that limit;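 note: parasites exposed to compound for two days anaerobically before the ATP read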
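Trophozoites 100 cells/well + cpd; 48 hrs, 37 deg C, anaerobic. ATPLite 1-Step added, 15-30 min RT, luminescence read (ATP-based viability).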
IL1B secr inh = inflammasome signaling inhibition, IL-1 beta readout; THP-1 LPS/ATP IL-1B secretion, AlphaLISA, 16 h; active compounds read low; activity change, % at 57.5 µM; actives 4.7% (n = 360,000); AID 743279; in the data active = activity change below about -50%; inconclusive = mostly about -30% to -49%
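Secreted IL-1B measured by AlphaLISA bead assay after 16 h compound exposure of THP-1 cells; compounds (final up to 57.5 uM) added 1 h before LPS (250 ng/mL) and ATP (1.25 mM) stimulation; lower signal means less secretion.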
An asterisk follows results filed as active; i = inactive; ? = inconclusive; . = not tested or not shown; [ ] = another dose, or the depositor's remark. Unless noted, calls come from the whole dose curve; as a rule, active = well fitted curve in the direction sought with a large enough effect; inconclusive = small, poorly fitted or top-dose-only effect, or another doubt; inactive = no such curve, though single readings can be large; an effect the other way counts as inactive or inconclusive. % is set by controls: 0 for no effect and ±100 for the full control effect.

SMILES | TDP1 cell CPT | TDP1 cell noCPT | TDP1 block | ELG1 DNA repair | Giardia kill | IL1B secr inh
Nc1cc(OC(=O)c2c(F)cccc2Cl)nn1S(=O)(=O)c1ccccc1 | -5% | -5% | 2% | 30% | -15 | -94*
CN(C)c1ccc(/C=N/NC(=O)CN(c2ccccc2Cl)S(C)(=O)=O)cc1Br | ? | ? | 4% | 10µM* | -6 | -20
Cn1ncc(C(=O)N2CCN(c3ccccc3F)CC2)c1C1CCN(C(=O)OC(C)(C)C)CC1 | ? | -54% | 5% | . | . | .
Cc1cc2nc(-c3ccc(SCC(=O)Nc4ccc5c(c4)OCCO5)nc3)[nH]c2cc1C | 23µM* | 23µM* | 0% | ? | ? | -5
COc1ccc(N2CCN(C(=O)CCNS(=O)(=O)c3ccc(C)cc3)CC2)cc1 | ? | ? | 5% | -12% | 6 | 0
COC(=O)c1c(-c2cccs2)csc1NC(=O)c1ccc(C(C)C)cc1 | ? | 15µM* | ? | . | . | .
COc1ccc(-c2ccc3c(c2)C2CC3CCN2C(=O)C2CCCCC2)cc1 (stereo unspecified) | ? | ? | . | . | 11 | 30
Cc1nn(-c2cc(N3CCCCCC3)ccc2[N+](=O)[O-])c(=O)c2ccccc12 | -28% | -28% | 4% | -4% | 2 | -3
Cc1ccn2c(NC3CCCC3)c(-c3ccncc3)nc2c1 | ? | ? | 3% | -6% | 3 | -11
COc1ccc(/C=C/C(=O)NCC(=O)N/N=C(/CCC(=O)O)c2ccccc2)cc1 | 0% | 2% | 6% | -1% | 6 | 22
CCOC(=O)c1cc2c(=O)n3ccccc3nc2n(CC(C)C)c1=NC(=O)c1cc2ccccc2o1 | -2% | -1% | 9% | . | . | .
CCN(CC)C(=O)Cn1cc(S(=O)(=O)CC(=O)N2CCOCC2)c2ccccc21 | -1% | 4% | . | . | 12 | 2
CCCn1cc(NC(=O)c2cc(-c3ccccc3)on2)cn1 | ? | 23µM* | 1% | ? | -5 | 0
COc1cc(OC)c(N(C)S(=O)(=O)c2cccc(C(=O)OCC(=O)N(C)C3CCCCC3)c2)cc1Cl | ? | ? | . | . | -17 | 1
O=C(NCCO)C1CCN(S(=O)(=O)c2ccc(F)cc2)CC1 | 3% | 5% | 4% | -2% | 2 | -18
COCCNC(=O)CN1C(=O)CCn2nc(-c3cn(C)c4ccccc34)cc21 | -24% | 39% | 3% | . | . | .
CC(C)c1ccc(OCC(O)CN2CCN(c3ccccc3)CC2)cc1 (stereo unspecified) | ? | ? | 10% | -2% | -15 | -74*
CSc1nc(N)nc2c1ncn2CC(=O)Nc1ccc(C)c(C)c1 | 13µM* | 15µM* | 0% | 6.5µM* | -16 | 24
Cc1cccc(Cn2cnc3c(sc4nc(C)cc(C)c43)c2=O)c1 | -5% | -22% | -4% | 8% | 16 | 4
CCC1CCc2nc3sc(C(=O)Nc4ccc(C)cc4)c(N)c3cc2C1 (stereo unspecified) | 12µM* | 7.3µM* | . | . | . | .
ON=C1c2ccccc2-c2ccc(F)cc21 | ? | 18µM* | . | . | -2 | -12
Cc1ccc(NC(=O)Nc2nnc(N(C)Cc3ccccc3)s2)cc1 | -28% | -19% | 6% | . | . | .
Cc1ccc(Cc2c(C)nc3nc(SCC(=O)NCCCN4CCCCCC4)nn3c2C)cc1 | ? | ? | -12%[0.0935 µM] | ? | 25 | -23
CC(=O)N1CCN(C(=O)c2cccc(S(=O)(=O)N3CCOCC3)c2)CC1 | 2% | -3% | 7% | ? | -2 | 11
O=C1NN(c2ccccc2)C(=O)/C1=C/c1ccc(Sc2ccc(Cl)cc2)o1 | ? | 21µM* | 5% | 4% | ? | 15
SMILES | TDP1 cell CPT | TDP1 cell noCPT | TDP1 block | ELG1 DNA repair | Giardia kill | IL1B secr inh
COc1cc(-c2cc(C(=O)Nc3ccc(O)cc3)c3ccccc3n2)cc(OC)c1OC | 10µM* | ? | 6% | 5.8µM* | 14 | -52*
CC(C)c1ccccc1NS(C)(=O)=O | . | . | 7% | -2% | . | .
Cc1ccc(Cc2c(-c3ccc(Cl)cc3)nc3cc(C)c(Br)c(C)n23)cc1 | ? | -14% | . | . | . | 0
COc1ccc(N2CCN(C(=O)c3cn(C4CCCCC4)c(=O)c4c3c3ccccc3n4C)CC2)cc1 | 23µM* | 21µM* | 0%[12.3 µM] | . | . | .
COCCNC(=O)c1cccc(Nc2nc3ccccc3n3nnnc23)c1 | -7% | ? | 3% | . | . | .
COc1ccc(N2CCN(C(=O)Cc3coc4ccc(C)cc34)CC2)cc1 | 18µM* | ? | 11% | . | . | .
CCC(C)NC(=O)CN1C(=O)c2cccnc2Oc2ccc(C)cc21 (stereo unspecified) | -11% | -7% | 0% | . | . | .
CC1N(C)c2cc(NC(=O)c3cccs3)c(P(=O)(Nc3ccc([N+](=O)[O-])cc3)N3CCOCC3)cc2C1(C)C (stereo unspecified) | ? | 18µM* | 10% | 18µM* | 12 | -58*
COc1cccc(CNC(=O)C(=O)NCC(c2cccs2)S(=O)(=O)c2cccs2)c1 (stereo unspecified) | ? | 21µM* | -5% | . | . | .
CCOC(=O)/C=c1\s/c(=C\c2ccccc2C)c(=O)n1CC(=O)NCc1ccc2c(c1)OCO2 | ? | ? | 2% | -27% | -10 | 16
COc1ccc(-c2ccc(C(=O)Nc3cc(OC)c(OC)c(OC)c3)c3occc23)c(C)c1 | 6.5µM* | 23µM* | . | . | . | -15
O=c1[nH]c2ccccc2c(=O)c2ccccc12 | -7% | -25% | . | . | . | -17
O=C(c1ccc2c(c1)N(Cc1cccc(F)c1)C(=O)c1ccccc1S2)N1CCCC1 | 21µM* | ? | 0% | . | . | .
Cc1cc(NC(=O)c2cccc(S(=O)(=O)N3CCCCCC3)c2)n(-c2ccccn2)n1 | ? | 21µM* | 3% | -9% | 6 | -18
Cc1cccc(NC(=O)CCc2c(C)nc3c(c(C)nn3C(C)(C)C)c2C)c1C | ? | ? | 5% | . | . | .
O=C(CCSc1nc(-c2ccco2)cc(C(F)(F)F)n1)N1CCN(c2ccccn2)CC1 | ? | 16µM* | 1% | ? | 1 | ?
